# Cruzain noTriton: cruzain (T. cruzi) inhibition without detergent; purified cruzain, Z-FR-AMC fluorescence, no detergent; AID 1476; hit rate 2.3% among 200,000; P25779; Potency, µM, usual class: inhibitors; also: nearly all actives have a fitted effect of over 40% in size
# Target sequence (P25779 123-467 limits assumed): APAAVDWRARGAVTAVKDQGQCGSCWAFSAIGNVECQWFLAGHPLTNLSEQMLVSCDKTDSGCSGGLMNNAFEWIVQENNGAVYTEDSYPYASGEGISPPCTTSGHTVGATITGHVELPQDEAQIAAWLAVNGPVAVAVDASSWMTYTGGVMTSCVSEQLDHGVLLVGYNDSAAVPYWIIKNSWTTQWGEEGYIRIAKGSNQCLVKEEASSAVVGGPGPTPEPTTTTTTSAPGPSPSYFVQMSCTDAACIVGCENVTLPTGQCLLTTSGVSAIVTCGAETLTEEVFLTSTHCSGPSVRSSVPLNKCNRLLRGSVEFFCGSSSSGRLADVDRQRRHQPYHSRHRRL
#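 Purified cruzain at 1.5 nM, pre-incubated 15 min with compound at room temperature in 100 mM sodium acetate pH 5.5, 5 mM DTT, 0.00005% Triton X-100. Reaction started with 2 uM Z-FR-AMC; AMC fluorescence increase over 60 s gives rate.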
# Cruzain Triton: inhibitors of Trypanosoma cruzi cruzain with detergent | P25779 | purified cruzain, Z-FR-AMC fluorescence, 0.01% Triton | Potency, µM, hits mostly inhibitors | hit rate 0.43% among 200,000 | AID 1478; also: nearly all actives have a fitted effect of over 40% in size
#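 Compounds were screened in titration against cruzain (1.5 nM) with 0.01% Triton X-100 to counter colloidal aggregation. Activity was the AMC fluorescence increase over 60 s after adding 2 uM Z-FR-AMC at pH 5.5.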
# A number is an active result; – = inactive; ? = inconclusive. Hits are enriched below; roughly 2.5% of the tested compounds scored in any of these assays. Calls follow the shape of the dose curve; as a rule, active = well fitted curve in the direction sought with a large enough effect; inconclusive = small, poorly fitted or top-dose-only effect, or another doubt; inactive = no such curve, though single readings can be large; an effect the other way counts as inactive or inconclusive.
SMILES,Cruzain noTriton,Cruzain Triton
Cc1cc(C)c2c(c1)/C(=N/NS(=O)(=O)c1ccccc1)CCC2,–,–
Cc1ccc(Cl)cc1N1CCN(C(c2ccc(F)cc2)c2nnc(-c3ccccc3)o2)CC1 (centres undefined),6.31µM,–
CCOc1ccc(-c2cc(C(=O)NCc3ccccc3)c3c(-c4ccc(CC)cc4)[nH]nc3n2)cc1,–,–
COc1ccc(C(=O)COC(=O)c2ccc(NC(=O)c3ccccc3)cc2)cc1,13µM,–
CCOc1ccc(NC(=O)CN2C(=O)C(c3ccccc3)=NC23CCC(C)CC3)cc1 (centres undefined),–,–
CC(=O)c1ccc(N2C(=O)N(CC(=O)c3ccc(C)cc3)c3ccccc3S2(=O)=O)cc1,?,–
O=C(CNC(=O)c1ccccc1)NCC(=O)OCC(=O)c1ccc([N+](=O)[O-])cc1,–,–
COc1cccc2sc(Nc3nnc(-c4ccccc4Cl)o3)nc12,?,–
O=c1[nH]c(SCc2ccccc2Cl)nc2c1cnn2-c1ccccc1,16µM,–
N#Cc1c[nH]n2c(NC3CCCC3)c(-c3cccc(Br)c3)nc12,?,–
COc1ccc(-n2nc(C(=O)N3CCC(C)CC3)c3c4ccccc4n(C)c3c2=O)cc1Cl,–,–
Cc1cccc(NC(=O)Cn2c(=O)n(Cc3ccc4c(c3)OCO4)c(=O)c3ccccc32)c1,20µM,–
Cc1nn(CC(=O)NC2CC2)c(=O)c2cc3cc(F)ccc3n12,–,–
Cc1ccc(S(=O)(=O)Nc2cc3c(C(=O)OCc4ccccc4)c(C)oc3c3ccccc23)cc1,7.9µM,–
O=S(=O)(c1ccccc1)c1nc(-c2ccco2)oc1NCc1ccccc1,25µM,22µM
CCC(C)NC(=O)Cn1ccc2cc(S(=O)(=O)N3CCCCC3)ccc21 (centres undefined),–,–
Cc1sc2ncn(CC(=O)N3CCN(c4ccccc4F)CC3)c(=O)c2c1S(=O)(=O)N1CCC(C)CC1,–,–
C=CC(=C)C,–,–
O=S(=O)(c1ccccc1)c1nc(-c2cccc(Cl)c2)oc1NCc1ccccc1,–,–
CCOC(=O)c1ccc(NC(=O)CSc2c3c(nc4cc(Cl)ccc24)CCCC3)cc1,–,–
COc1ccc(Nc2nc(-c3sc(N)nc3C)cs2)cc1,16µM,16µM
O=c1c(N2CCN(c3cccc(Cl)c3)CC2)csc2ccccc12,–,–
Cc1ccccc1Cn1ccc(-c2ccc(Cl)cc2)c(C#N)c1=O,25.1µM,–
Cc1ccc(Nc2nc3ccccc3s2)cc1,–,–
COc1cccc(-c2nc(-c3ccccc3)[nH]c(=O)c2C#N)c1,–,–
SMILES,Cruzain noTriton,Cruzain Triton
Cc1ccc(S(=O)(=O)Nc2ccccc2C(=O)OC(C)C(=O)Nc2ccc3ccccc3c2)cc1[N+](=O)[O-] (centres undefined),7.9µM,–
Cc1ccc2c(c1)C(=O)CCN2,–,–
COc1ccc(S(=O)(=O)n2nc(OC(=O)c3ccc(C)cc3)cc2N)cc1,–,–
O=C1C=CC(=O)C(Cl)=C1,–,–
CC(C)(C)NC(=O)NC(=O)COC(=O)c1cccc(F)c1,–,–
Cc1ccc(NC(=O)Cn2nnc(C(=O)NCCc3ccccc3)c2N)cc1Cl,?,–
CCOc1ccc(NC(=O)Cn2c3ncccc3c(=O)n2-c2ccc(CC)cc2)cc1,–,–
COc1ccc(N(Cc2cccs2)C(=O)c2ccc(OCC(C)C)cc2)cc1,?,–
COc1ccc(C2C(C(=O)Nc3ccc(C)cc3C)=C(C)Nc3nc(SC)nn32)cc1OC (centres undefined),–,–
CCCCOc1ccc(/C=C/C(=O)Nc2ccc(C(N)=O)cc2)cc1,15.8µM,–
CC(C)Cc1ccc(C(C)C(=O)Nc2nccs2)cc1 (centres undefined),25µM,–
Cc1ccc(S(=O)(=O)CCc2nnc(NC(=O)c3cccs3)s2)cc1,?,–
COc1ccc(C)cc1NC(=O)C(NS(=O)(=O)c1cccc2nsnc12)c1ccccc1 (centres undefined),–,–
COc1ccc(OC)c(CNC(=O)c2ccc(-c3nc(CSc4ccccc4)c(C)o3)cc2)c1,–,–
COc1ccccc1CN1CCC2(CC1)CCN(S(=O)(=O)c1ccccc1)CC2,–,–
Cc1cc(C)n(-c2cc(N3CCN(S(=O)(=O)c4ccc(Br)cc4)CC3)ccc2[N+](=O)[O-])n1,?,–
O=S(=O)(c1cccc2ccccc12)N1CCN(c2ccc(Cl)c(Cl)c2)CC1,20µM,–
Cc1ccc(OCCCN(C)C)c(Br)c1,–,–
CC(C)CN(c1ccccc1)S(=O)(=O)c1nnc(NC(=O)C2CCCCC2)s1,–,–
CCN(CC)S(=O)(=O)c1cc(C(=O)OCC(=O)c2ccc3c(c2)NC(=O)CO3)ccc1Cl,–,–
O=C(Cc1csc(Nc2nc(=S)[nH]c3ccccc23)n1)NCc1cccc(Cl)c1,3.98µM,–
CC(C)c1ccc(NC(=O)CSc2nc(=O)n(Cc3ccccn3)c3c2CCC3)cc1,–,–
CCCc1ccc(-c2cc(C(=O)N/N=C/c3ccc([N+](=O)[O-])o3)c3ccccc3n2)cc1,16µM,–
CCOC(=O)N1C2C=C(C)[C@@H]2[C@@H]2CC(=O)N21 (some centres undefined),12.6µM,14.1µM
COc1ccccc1-n1c(SCc2cc(=O)oc3cc(O)ccc23)nc2ccccc2c1=O,25.1µM,–
SMILES,Cruzain noTriton,Cruzain Triton
O=C(c1ccc2c(c1)N(Cc1ccccc1)C(=O)c1ccccc1S2(=O)=O)N1CCc2ccccc21,?,–
CCOc1ccc(S(=O)(=O)N2CCN(c3cc(Cl)ccc3Cl)CC2)c2ccccc12,10µM,–
O=C(N/N=C/C=C/c1ccccc1)c1ccccc1Br,–,–
COc1ccc(Nc2nnc(-c3ccc(C)c(S(=O)(=O)N4CCOCC4)c3)c3ccccc23)cc1,–,–
CCOc1ccc(S(=O)(=O)Nc2ccc3c(c2)c2c(n3S(=O)(=O)c3ccc(OCC)cc3)CCCC2=O)cc1,7.9µM,–
COc1ccc(NC(=O)C(C(C)C)N2Cc3ccccc3C2=O)cc1 (centres undefined),–,–
CCOC(=O)C1=C(CSc2nc(-c3ccccc3)ccc2C#N)OC(N)=C(C#N)C1c1cccnc1 (centres undefined),?,–
CCN1CCN(C(c2ccccc2Cl)c2c(O)cc(C)n(CCOC)c2=O)CC1 (centres undefined),–,–
O=C1CC(c2nc3ccccc3n2CCCOc2ccccc2)CN1c1ccc(F)cc1 (centres undefined),–,–
Cc1ccccc1NC(C)C(=O)N/N=C/c1ccccc1OCc1cccc(Br)c1 (centres undefined),31.6µM,–
CC1=C(C(=O)Nc2cc(Cl)ccc2C)C2(CCCCC2)OC1=O,–,–
Cc1cccc(NS(=O)(=O)c2ccc3[nH]c(=O)[nH]c3c2)c1C,–,–
Cc1cccc(N2CCN(C(=O)C3CCN(S(=O)(=O)c4ccc5c(c4)oc(=O)n5C)CC3)CC2)c1C,?,–
Cc1ccc(N=Cc2nc(-c3ccco3)oc2O)cc1,–,–
Oc1c(C(c2ccc(Cl)cc2)N2CCC3(CC2)OCCO3)sc2nc(-c3ccco3)nn12 (centres undefined),?,–
CCc1c(C)sc2c1CCN(Cc1ccc(F)cc1)C2c1ccccc1 (centres undefined),–,–
O=[N+]([O-])c1ccc(Nc2nc(N/N=C/c3cccc(F)c3)nc(N3CCCC3)n2)cc1,15.8µM,–
COc1ccc(NCc2cc3cc4c(cc3n(CC(=O)Nc3ccccc3)c2=O)OCO4)cc1,–,–
